# Laboratory results: PubChem BioAssay (NCATS)
# Unmarked numbers belong to inactive results. Inconclusive results are not listed. Entries that show only a call come without a potency. The source made the active and inactive calls. Calls follow the shape of the dose curve; as a rule, active = well fitted curve in the direction sought with a large enough effect; inconclusive = small, poorly fitted or top-dose-only effect, or another doubt; inactive = no such curve, though single readings can be large; an effect the other way counts as inactive or inconclusive.
# How the values were obtained:
# [1] = P-glycoprotein substrates identified in KB-8-5-11 adenocarcinoma cell line, qHTS therapeutic library screen (AID 1346987); also: nearly all actives have a fitted effect of over 65% in size
# Method in brief: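 Human cervical adenocarcinoma KB-8-5-11 cells, selected in colchicine to over-express P-gp and assayed without it, were exposed for 72 h to titrated compounds. An ATP-based luminescent viability signal gave AC50.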
# [2] = Primary qHTS for inhibitors of nuclear receptor binding SET domain protein 2 (NSD2) in an isogenic RCH-ACV NSD2 p.E1099K mutant (9B) (AID 1645876); also: nearly all actives have a fitted effect of over 70% in size
# [3] = Primary qHTS for inhibitors of nuclear receptor binding SET domain protein 2 (NSD2) in an RCH-ACV wild type WT cells (2C) (AID 1645877); also: nearly all actives have a fitted effect of over 70% in size
# [4] = molecular target: Glutathione peroxidase 1 (Homo sapiens) (UniProt P07203); experiment: Primary qHTS Assay for Inhibitors of Recombinant Selenoprotein Glutathione Peroxidase 1 (GPX1) (AID 1845191); also: nearly all actives have a fitted effect of over 65% in size
# Glutathione peroxidase 1 (Homo sapiens), sequence (P07203 whole entry, looked up): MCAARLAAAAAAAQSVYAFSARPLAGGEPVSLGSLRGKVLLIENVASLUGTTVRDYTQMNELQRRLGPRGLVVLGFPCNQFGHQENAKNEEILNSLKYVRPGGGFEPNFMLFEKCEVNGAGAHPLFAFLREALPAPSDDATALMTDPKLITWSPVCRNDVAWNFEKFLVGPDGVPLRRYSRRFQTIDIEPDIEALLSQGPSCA
# Method in brief: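 GR-coupled readout: NADPH consumption tracked by fluorescence, ex 340/em 450 nm, at t=0 and after 15 min at RT. Final mix 10 nM GPX1, 1 mM GSH, 0.5 mM CHP, 0.5 mM NADPH, 100 nM GR, 0.01% BSA, following 30 min enzyme–compound preincubation.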
# [5] = molecular target: Phospholipid hydroperoxide glutathione peroxidase GPX4 (Homo sapiens) (UniProt P36969); experiment: Primary qHTS Assay for Inhibitors of Recombinant Selenoprotein Glutathione Peroxidase 4 (GPX4) (AID 1845192); also: nearly all actives have a fitted effect of over 65% in size
# Phospholipid hydroperoxide glutathione peroxidase GPX4 (Homo sapiens), sequence (P36969 whole entry, looked up): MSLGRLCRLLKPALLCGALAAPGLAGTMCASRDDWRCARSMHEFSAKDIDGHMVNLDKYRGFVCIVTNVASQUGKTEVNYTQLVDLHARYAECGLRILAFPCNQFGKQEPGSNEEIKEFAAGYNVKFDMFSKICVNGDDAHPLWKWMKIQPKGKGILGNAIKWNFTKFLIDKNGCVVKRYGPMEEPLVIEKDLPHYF
# Method in brief: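 Steps: GPX4 plus compound, 30 min RT; add GR/GSH/NADPH master mix; start with cumene hydroperoxide; read 340/450 nm fluorescence at 0 and 15 min. Finals were 200 nM GPX4, 1 mM GSH, 0.5 mM CHP, 0.5 mM NADPH, 100 nM GR.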
# [6] = molecular target: Luciferin 4-monooxygenase (Photinus pyralis) (UniProt P08659); experiment: Primary firefly luciferase (FLuc) qHTS assay for identification of artifact compounds. (AID 1845220); settings: outcome: dose series up to 54.1 µM unless noted; also: nearly all actives have a fitted effect of over 60% in size
# Method in brief: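 Enzymatic FLuc inhibition assay: compounds pre-exposed to luciferin/ATP (10 uM each) for 15 min, then purified P. pyralis enzyme at 10 nM added. Read-out: luminescence at 5 min.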
# [7] = tested on: Nanoluciferase (engineered Oplophorus gracilirostris luciferase); experiment: Primary Nanoluciferase (NLuc) qHTS assay for identification of artifact compounds. (AID 1845222); also: potency is read from the fitted curve at half-maximal effect
# Method in brief: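 S16 cell supernatant NLuc, 1:55; cpds qHTS; 15 min RT dark; Nano-Glo substrate 1:100, 5 min; luminescence; Hill fit of % inhibition.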
# [8] = tested on: CRL-7250; experiment: Cytotoxic Profiling of Annotated Libraries Using Quantitative High-Throughput Screening (AID 1296008); settings: Five cell lines viability, CellTiter-Glo ATP luminescence, 48-72 h; max response: hits give low values; also: nearly all actives have a fitted effect of over 60% in size
# Method in brief: (§1)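 Cells exposed to compounds for 48 or 72 hr at 37 degrees Celsius. Viability read as ATP-coupled luminescence with CellTiter-Glo after 10 min at room temperature.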
# [9] = tested on: HEK293; experiment: as above; settings: Five cell lines viability, CellTiter-Glo ATP luminescence, 48-72 h; max response: hits give low values
# Method in brief: as §1
# [10] = tested on: HaCat; experiment: as above; settings: Five cell lines viability, CellTiter-Glo ATP luminescence, 48-72 h; max response: hits give low values
# Method in brief: as §1
# [11] = tested on: NIH3T3; experiment: as above; settings: Five cell lines viability, CellTiter-Glo ATP luminescence, 48-72 h; max response: hits give low values
# Method in brief: as §1
# [12] = tested on: C33A; experiment: Primary qHTS to identify gynecologic anti-cancer compounds using libraries of approved drugs and bioactive compounds (AID 1345084); settings: Gynecologic cancer cell panel viability, ATPlite luminescence, 48 h; series mostly up to 57.5 µM; also: nearly all actives have a fitted effect of over 55% in size
# Method in brief: (§2)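 Luminescence from the ATPlite ATP-monitoring reagent indicates viable cell number; lower signal means cytotoxicity. Cells received compound 16 h after seeding and were exposed for 48 h across five concentrations.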
# [13] = tested on: CASKI; experiment: as above; settings: Gynecologic cancer cell panel viability, ATPlite luminescence, 48 h; series mostly up to 57.5 µM
# Method in brief: as §2
# [14] = tested on: Es-2; experiment: as above; settings: Gynecologic cancer cell panel viability, ATPlite luminescence, 48 h; series mostly up to 57.5 µM
# Method in brief: as §2
# [15] = tested on: HeLa; experiment: as above; settings: Gynecologic cancer cell panel viability, ATPlite luminescence, 48 h; series mostly up to 57.5 µM
# Method in brief: as §2
# [16] = tested on: Hek293T; experiment: as above; settings: Gynecologic cancer cell panel viability, ATPlite luminescence, 48 h, control line for the selectivity index; series mostly up to 57.5 µM
# Method in brief: as §2
# [17] = tested on: OV90; experiment: as above; settings: Gynecologic cancer cell panel viability, ATPlite luminescence, 48 h; series mostly up to 57.5 µM
# Method in brief: as §2
# [18] = tested on: PA-1; experiment: as above; settings: Gynecologic cancer cell panel viability, ATPlite luminescence, 48 h; series mostly up to 57.5 µM
# Method in brief: as §2
# [19] = tested on: Tov-21-G; experiment: as above; settings: Gynecologic cancer cell panel viability, ATPlite luminescence, 48 h; series mostly up to 57.5 µM
# Method in brief: as §2
# [20] = tested on: Tov112D; experiment: as above; settings: Gynecologic cancer cell panel viability, ATPlite luminescence, 48 h; series mostly up to 57.5 µM
# Method in brief: as §2
smiles,measurement,setting,value
COC(=O)CC1CC2(C(=O)c3c(O)cccc3C2(O)C(=O)OC)C(C)O1 (stereo not given),Potency,[1],inactive
same,Potency,[2],inactive
same,Potency,[3],inactive
same,Potency,[4],inactive
same,Potency,[5],inactive
same,outcome,[6],inactive
same,Potency,[7],inactive
same,max response,[8],2.33%
same,max response,[9],-1.89%
same,outcome,[10],inactive
same,max response,[11],4.05%
same,Potency,[12],inactive
same,Potency,[13],inactive
same,Potency,[14],inactive
same,Potency,[15],inactive
same,Potency,[16],inactive
same,Potency,[17],inactive
same,Potency,[18],inactive
same,Potency,[19],inactive
same,Potency,[20],inactive
CC1CCCC(O)CC(=O)Cc2cc(O)cc(O)c2C(=O)O1 (stereo not given),Potency,[1],inactive
same,Potency,[2],inactive
same,Potency,[3],inactive
same,Potency,[4],inactive
same,Potency,[5],inactive
same,outcome,[6],inactive
same,Potency,[7],inactive
same,max response,[8],-9.43%
same,max response,[9],4.64%
same,outcome,[10],inactive
same,max response,[11],2.95%
same,Potency,[12],inactive
same,Potency,[13],inactive
same,Potency,[14],inactive
same,Potency,[15],inactive
same,Potency,[16],inactive
same,Potency,[17],inactive
same,Potency,[18],inactive
same,Potency,[19],inactive
same,Potency,[20],inactive
CN1CCc2cc3c(cc2C1C1OC(=O)c2c1ccc1c2OCO1)OCO3 (stereo not given),Potency,[1],inactive
same,Potency,[2],inactive
same,Potency,[3],inactive
same,Potency,[4],inactive
same,Potency,[5],inactive
same,outcome,[6],inactive
same,Potency,[7],inactive
same,max response,[8],-4.88%
same,max response,[9],1.39%
same,max response,[10],-1.45%
same,max response,[11],0.735%
same,Potency,[12],inactive
same,Potency,[13],inactive
same,Potency,[14],inactive
same,Potency,[15],inactive
same,Potency,[16],inactive
same,Potency,[17],inactive
same,Potency,[18],inactive
same,Potency,[19],inactive
same,Potency,[20],inactive
COC1C=CC23c4cc5c(cc4COC2(O)CN(C)C3C1)OCO5 (stereo not given),Potency,[1],inactive
same,Potency,[2],inactive
same,Potency,[3],inactive
same,Potency,[4],inactive
same,Potency,[5],inactive
same,outcome,[6],inactive
same,Potency,[7],inactive
same,max response,[8],-6.96%
same,max response,[9],-0.372%
same,outcome,[10],inactive
same,max response,[11],-0.709%
same,Potency,[12],inactive
same,Potency,[13],inactive
same,Potency,[14],inactive
same,Potency,[15],inactive
same,Potency,[16],inactive
same,Potency,[17],inactive
same,Potency,[19],inactive
same,Potency,[20],inactive
C=CC(C)(C)c1[nH]c2c(CC=C(C)C)cc(CC=C(C)C)cc2c1C[C@@H]1NC(=O)[C@H](C)NC1=O,Potency,[1],inactive
same,Potency,[2],inactive
same,Potency,[3],inactive
same,Potency,[4],inactive
same,Potency,[5],inactive
same,Potency,[7],inactive
same,max response,[8],3.03%
same,max response,[9],-8.14%
same,max response,[10],-1.56%
same,max response,[11],2.77%
same,Potency,[12],inactive
same,Potency,[13],inactive
same,Potency,[14],inactive
same,Potency,[15],inactive
same,Potency,[16],inactive
same,Potency,[17],inactive
same,Potency,[18],inactive
same,Potency,[19],inactive
same,Potency,[20],inactive
NC(=O)c1ncn2c1CN=C(c1ccccc1Br)c1cc(F)ccc1-2,Potency,[1],inactive
same,Potency,[2],inactive
same,Potency,[3],inactive
same,Potency,[4],inactive
same,Potency,[5],inactive
same,outcome,[6],inactive
same,Potency,[7],inactive
same,max response,[8],-2.22%
same,max response,[9],0.36%
same,max response,[10],-12.6%
same,max response,[11],1.84%
same,Potency,[12],inactive
same,Potency,[13],inactive
same,Potency,[14],inactive
same,Potency,[15],inactive
same,Potency,[16],inactive
same,Potency,[17],inactive
same,Potency,[18],inactive
same,Potency,[19],inactive
same,Potency,[20],inactive
CC[C@H]1C2CC3[C@@H]4N(C)c5ccccc5[C@]45C[C@@H]([C@H]2[C@H]5O)N3[C@H]1O,Potency,[1],inactive
same,Potency,[2],inactive
same,Potency,[3],inactive
same,Potency,[4],inactive
same,Potency,[5],inactive
same,outcome,[6],inactive
same,Potency,[7],inactive
same,max response,[8],3.45%
same,max response,[9],3.06%
same,outcome,[10],inactive
same,max response,[11],4.15%
same,Potency,[12],inactive
same,Potency,[13],inactive
same,Potency,[14],inactive
same,Potency,[15],inactive
same,Potency,[16],inactive
same,Potency,[17],inactive
same,Potency,[18],inactive
same,Potency,[19],inactive
same,Potency,[20],inactive
COC(=O)[C@]12CCCC(C)(C)C1CCc1cc(C(C)C)c(O)c(O)c12 (stereo not given in full),Potency,[1],inactive
same,Potency,[2],inactive
same,Potency,[4],inactive
same,Potency,[5],inactive
same,outcome,[6],inactive
same,Potency,[7],18.6 µM (active)
same,max response,[8],-0.302%
same,max response,[9],3.53%
same,outcome,[10],inactive
same,max response,[11],2.35%
same,Potency,[12],inactive
same,Potency,[13],inactive
same,Potency,[14],inactive
same,Potency,[15],inactive
same,Potency,[16],inactive
same,Potency,[17],inactive
same,Potency,[18],inactive
same,Potency,[19],inactive
same,Potency,[20],inactive
C=CC/C=C\C/C=C\CCCCCCCc1cc(O)cc(O)c1,Potency,[1],inactive
same,Potency,[4],inactive
same,Potency,[5],inactive
same,outcome,[6],inactive
same,Potency,[7],inactive
same,max response,[8],-22.2%
same,max response,[9],-20.2%
same,outcome,[10],inactive
same,max response,[11],-20.8%
same,Potency,[12],inactive
same,Potency,[13],inactive
same,Potency,[14],inactive
same,Potency,[15],inactive
same,Potency,[16],inactive
same,Potency,[17],inactive
same,Potency,[18],inactive
same,Potency,[19],inactive
same,Potency,[20],inactive
